# Reference: the supplement of paper PMC6411743
# ± gives the standard deviation of the averaged measurements. Of roughly 6,500 targets only a part is listed; those with the largest changes were picked by preference.
# What was measured:
# Assay in all cases: NP40-soluble protein abundance relative to vehicle (solubility fold change) (ratio); higher = more soluble protein in presence of ATP
# [1] = molecular target: T1, GBP1 (UniProt P32455)
# T1 sequence (whole entry): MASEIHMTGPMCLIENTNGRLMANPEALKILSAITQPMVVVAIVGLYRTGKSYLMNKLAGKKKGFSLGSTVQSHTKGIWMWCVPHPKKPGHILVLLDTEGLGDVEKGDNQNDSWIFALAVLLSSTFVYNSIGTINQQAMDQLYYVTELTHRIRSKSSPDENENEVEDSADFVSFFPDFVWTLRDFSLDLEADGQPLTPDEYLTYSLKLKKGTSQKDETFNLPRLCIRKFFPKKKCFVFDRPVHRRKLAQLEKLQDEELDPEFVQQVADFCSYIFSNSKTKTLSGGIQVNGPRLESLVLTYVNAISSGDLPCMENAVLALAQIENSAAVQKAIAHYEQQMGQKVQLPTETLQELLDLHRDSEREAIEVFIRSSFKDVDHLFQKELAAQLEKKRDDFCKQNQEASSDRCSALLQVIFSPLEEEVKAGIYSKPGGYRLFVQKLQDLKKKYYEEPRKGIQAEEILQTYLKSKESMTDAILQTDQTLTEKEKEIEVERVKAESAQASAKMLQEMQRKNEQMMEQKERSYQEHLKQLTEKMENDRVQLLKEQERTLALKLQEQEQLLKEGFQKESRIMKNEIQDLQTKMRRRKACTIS
# Method in brief: (§1)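 Values are fold changes against the detergent-processed vehicle, based on vsn-normalised intensities. Jurkat crude lysate was treated at eight concentrations from 0.1 to 10 mM (10 min at room temperature, then 3 min at 37 °C), solubilised with 0.8% NP40 and benzonase, ultracentrifuged and analysed by TMT-labelled LC-MS/MS over three independent experiments.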
# [2] = molecular target: T2, NKTR (UniProt P30414)
# T2 sequence (whole entry): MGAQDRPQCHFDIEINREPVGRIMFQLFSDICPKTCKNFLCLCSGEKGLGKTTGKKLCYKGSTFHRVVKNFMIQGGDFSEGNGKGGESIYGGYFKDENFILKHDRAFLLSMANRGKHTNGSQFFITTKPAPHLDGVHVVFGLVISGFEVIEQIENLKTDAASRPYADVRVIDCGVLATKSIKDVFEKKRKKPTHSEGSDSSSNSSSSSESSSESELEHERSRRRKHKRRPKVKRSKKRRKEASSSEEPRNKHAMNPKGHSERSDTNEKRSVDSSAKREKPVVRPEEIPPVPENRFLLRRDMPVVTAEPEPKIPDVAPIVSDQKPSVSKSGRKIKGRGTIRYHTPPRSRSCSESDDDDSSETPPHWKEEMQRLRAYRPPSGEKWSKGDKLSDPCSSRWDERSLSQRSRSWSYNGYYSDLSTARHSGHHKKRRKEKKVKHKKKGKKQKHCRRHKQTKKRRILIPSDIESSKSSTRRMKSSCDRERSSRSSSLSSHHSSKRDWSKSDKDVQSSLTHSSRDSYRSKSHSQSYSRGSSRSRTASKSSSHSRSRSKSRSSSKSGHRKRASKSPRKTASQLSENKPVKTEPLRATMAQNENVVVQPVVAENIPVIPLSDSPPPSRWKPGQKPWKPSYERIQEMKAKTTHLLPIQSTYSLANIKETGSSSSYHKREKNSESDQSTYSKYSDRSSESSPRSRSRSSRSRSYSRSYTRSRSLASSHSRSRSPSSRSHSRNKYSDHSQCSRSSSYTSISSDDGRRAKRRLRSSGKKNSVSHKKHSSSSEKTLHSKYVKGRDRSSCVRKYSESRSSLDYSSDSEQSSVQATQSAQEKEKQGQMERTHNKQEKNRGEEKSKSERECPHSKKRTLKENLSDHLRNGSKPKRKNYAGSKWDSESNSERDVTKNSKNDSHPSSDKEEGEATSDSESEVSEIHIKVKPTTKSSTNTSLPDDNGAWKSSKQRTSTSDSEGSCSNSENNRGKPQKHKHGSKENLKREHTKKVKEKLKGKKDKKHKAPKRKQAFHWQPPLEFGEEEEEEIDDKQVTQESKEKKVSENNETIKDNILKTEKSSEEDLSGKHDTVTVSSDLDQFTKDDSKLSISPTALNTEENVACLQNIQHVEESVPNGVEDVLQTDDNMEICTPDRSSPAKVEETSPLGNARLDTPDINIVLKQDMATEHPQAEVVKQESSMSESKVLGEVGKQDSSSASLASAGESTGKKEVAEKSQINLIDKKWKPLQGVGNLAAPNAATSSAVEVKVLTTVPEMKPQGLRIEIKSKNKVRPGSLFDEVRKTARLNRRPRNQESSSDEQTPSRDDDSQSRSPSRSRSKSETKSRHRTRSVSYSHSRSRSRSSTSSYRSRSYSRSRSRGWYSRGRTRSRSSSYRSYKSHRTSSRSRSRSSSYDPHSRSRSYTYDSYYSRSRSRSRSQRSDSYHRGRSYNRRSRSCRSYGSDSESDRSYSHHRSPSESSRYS
# Method in brief: as §1
# [3] = molecular target: T3, SEC24C (UniProt P53992)
# T3 sequence (whole entry): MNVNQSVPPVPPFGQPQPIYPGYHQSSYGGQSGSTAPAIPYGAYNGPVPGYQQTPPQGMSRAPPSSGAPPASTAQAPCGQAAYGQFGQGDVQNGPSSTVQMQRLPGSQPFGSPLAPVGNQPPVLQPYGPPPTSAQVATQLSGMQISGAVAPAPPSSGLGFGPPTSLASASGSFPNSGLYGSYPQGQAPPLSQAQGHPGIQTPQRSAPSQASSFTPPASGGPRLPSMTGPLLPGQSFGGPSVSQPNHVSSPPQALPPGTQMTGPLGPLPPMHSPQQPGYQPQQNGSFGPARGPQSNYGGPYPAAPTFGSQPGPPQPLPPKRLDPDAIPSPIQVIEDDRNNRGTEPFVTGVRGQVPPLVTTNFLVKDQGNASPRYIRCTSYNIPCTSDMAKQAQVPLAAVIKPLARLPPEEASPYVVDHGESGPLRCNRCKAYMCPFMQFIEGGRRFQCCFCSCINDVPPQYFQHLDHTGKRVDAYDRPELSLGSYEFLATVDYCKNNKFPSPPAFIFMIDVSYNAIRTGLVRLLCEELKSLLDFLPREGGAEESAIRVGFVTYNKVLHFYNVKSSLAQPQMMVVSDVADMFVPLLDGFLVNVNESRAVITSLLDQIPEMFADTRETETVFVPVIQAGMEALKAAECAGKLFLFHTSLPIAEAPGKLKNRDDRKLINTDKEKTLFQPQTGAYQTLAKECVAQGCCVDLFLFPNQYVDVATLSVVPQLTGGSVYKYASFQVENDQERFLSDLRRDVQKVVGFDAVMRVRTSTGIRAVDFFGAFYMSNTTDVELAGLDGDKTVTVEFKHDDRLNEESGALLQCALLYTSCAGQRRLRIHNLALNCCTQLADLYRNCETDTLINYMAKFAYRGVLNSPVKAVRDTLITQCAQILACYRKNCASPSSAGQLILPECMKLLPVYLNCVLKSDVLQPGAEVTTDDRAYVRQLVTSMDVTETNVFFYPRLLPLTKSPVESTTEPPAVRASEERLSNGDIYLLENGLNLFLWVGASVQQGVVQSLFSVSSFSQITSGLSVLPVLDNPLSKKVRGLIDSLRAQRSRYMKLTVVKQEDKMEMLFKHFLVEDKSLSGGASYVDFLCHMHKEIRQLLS
# Method in brief: as §1
# [4] = molecular target: T4, SPAG7 (UniProt O75391); conditions: concentration: 1mM
# T4 sequence (whole entry): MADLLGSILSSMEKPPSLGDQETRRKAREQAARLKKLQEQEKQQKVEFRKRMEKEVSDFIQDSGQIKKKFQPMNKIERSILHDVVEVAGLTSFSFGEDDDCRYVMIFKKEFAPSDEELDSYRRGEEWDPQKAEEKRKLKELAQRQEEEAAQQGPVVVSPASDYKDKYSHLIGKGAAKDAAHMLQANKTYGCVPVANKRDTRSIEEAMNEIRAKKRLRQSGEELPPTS
# Method in brief: as §1
smiles,measurement,setting,value
Nc1ncnc2c1ncn2[C@@H]1O[C@H](COP(=O)(O)OP(=O)(O)OP(=O)(O)O)[C@@H](O)[C@H]1O [adenosine triphosphate],NP40-soluble protein abundance,[1]; concentration: 1mM,0.968 ± 0.053
same,NP40-soluble protein abundance,[1]; concentration: 2mM,0.96 ± 0.0051
same,NP40-soluble protein abundance,[1]; concentration: 4mM,0.945 ± 0.011
same,NP40-soluble protein abundance,[1]; concentration: 6mM,0.979 ± 0.015
same,NP40-soluble protein abundance,[1]; concentration: 8mM,0.922 ± 0.018
same,NP40-soluble protein abundance,[1]; concentration: 10mM,0.936 ± 0.03
same,NP40-soluble protein abundance,[2]; concentration: 1mM,1.53 ± 0.25
same,NP40-soluble protein abundance,[2]; concentration: 2mM,1.63 ± 0.19
same,NP40-soluble protein abundance,[2]; concentration: 4mM,1.68 ± 0.23
same,NP40-soluble protein abundance,[2]; concentration: 6mM,1.83 ± 0.22
same,NP40-soluble protein abundance,[2]; concentration: 8mM,1.75 ± 0.19
same,NP40-soluble protein abundance,[2]; concentration: 10mM,1.75 ± 0.22
same,NP40-soluble protein abundance,[3]; concentration: 1mM,0.99 ± 0.055
same,NP40-soluble protein abundance,[3]; concentration: 2mM,0.987 ± 0.057
same,NP40-soluble protein abundance,[3]; concentration: 4mM,0.98 ± 0.043
same,NP40-soluble protein abundance,[3]; concentration: 6mM,0.919 ± 0.095
same,NP40-soluble protein abundance,[3]; concentration: 8mM,0.981 ± 0.019
same,NP40-soluble protein abundance,[3]; concentration: 10mM,0.984 ± 0.074
same,NP40-soluble protein abundance,[4],0.972 ± 0.053
